Compound activity from PubChem BioAssay.
D3 antag – qHTS of D3 Dopamine Receptor Antagonist: qHTS. D3R cells, DiscoveRx beta-arrestin luminescence, antagonist mode; hits give low values. max response, negative = inhibition, %. actives 2.5% (n = 360,000). AID 652054, 2013; in the data active = max response below about -50%; inconclusive = no clear call, values can overlap the other calls
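Cells expressing the human receptor were seeded at 1500 cells/well, incubated overnight at 37 degrees C in 5% CO2, then exposed to library compounds with dopamine controls for 90 minutes at 37 degrees C before luminescent detection.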
GLP1R cytotox – qHTS of GLP-1 Receptor Inverse Agonists: Cytotox Screen; HEK293 cAMP-luciferase reporter cells, luminescence, 24 h; Potency, µM (series often up to 38.3 µM), most hits filed as inhibitors; AID 624418, 2012; actives 0.13% (n = 410,000);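 note: loss of luciferase light is scored as toxicity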
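To flag toxic compounds, the library was rerun on cells for 24 hr at 37 deg C and 5% CO2. Viability-linked luminescence was captured 12 min after adding luciferase detection reagent.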
GLP-1R inv ag – qHTS of GLP-1 Receptor Inverse Agonists (Inhibition Mode). AID 624417, 2012. Potency, µM (doses to about 38.3 µM), hits mostly inhibitors. HEK293 GLP-1R CRE-luciferase, luminescence, 24 h; GLP-1R form is constitutively active. actives 1.6% (n = 410,000); note: nearly all actives have a fitted effect of over 55% in size
Target sequence (P43220 whole entry, looked up): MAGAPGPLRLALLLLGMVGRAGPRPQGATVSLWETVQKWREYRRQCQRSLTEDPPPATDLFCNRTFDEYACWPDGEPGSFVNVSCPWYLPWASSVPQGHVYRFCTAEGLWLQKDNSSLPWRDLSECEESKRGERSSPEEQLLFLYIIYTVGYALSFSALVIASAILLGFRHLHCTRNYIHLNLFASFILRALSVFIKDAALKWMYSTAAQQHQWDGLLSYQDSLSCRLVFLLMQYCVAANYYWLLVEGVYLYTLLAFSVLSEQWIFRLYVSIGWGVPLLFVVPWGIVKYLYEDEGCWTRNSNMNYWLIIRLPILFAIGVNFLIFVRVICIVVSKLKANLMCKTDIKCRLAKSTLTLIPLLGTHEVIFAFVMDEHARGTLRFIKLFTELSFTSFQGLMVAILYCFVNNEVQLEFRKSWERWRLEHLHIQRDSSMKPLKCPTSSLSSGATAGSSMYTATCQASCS
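Luminescence readout: a drop in cAMP-driven luciferase signal flags inverse agonism at a constitutively active GLP-1R stably expressed in HEK293. Compound exposure lasted 24 hr at 37 deg C, 5% CO2.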
DRD3 agonist – qHTS of D3 Dopamine Receptor Agonist: qHTS | D(3) dopamine receptor (Homo sapiens), P35462 | D3R DiscoveRx beta-arrestin cells, luminescence, 90 min | max activation, % | actives 0.58% (n = 410,000) | AID 652048, 2013; in the data active = max activation above about 30%
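Agonist mode: compounds and dopamine controls were applied to plated cells for 90 min at 37 degrees C after an overnight attachment at 1500 cells/well. Luminescent read-out followed 30 - 60 minutes at room temperature with DiscoveRx detection reagent.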
ClpP mod – qHTS Assay for Activators of ClpP. ATP-dependent Clp protease proteolytic subunit (Bacillus subtilis (strain 168)), P80244. purified B. subtilis ClpP, FRET peptide cleavage, 20 min. actives 1.9% (n = 340,000). Potency, µM (series often up to 57.5 µM); active = well fitted falling curve with a large enough effect; inconclusive = small, poorly fitted or top-dose-only effect; inactive = no such curve, though single readings can be large or run the other way; note: the source files actives as falling curves though it sought activators and does not explain the sign; nearly all actives have a fitted effect of over 65% in size
Target sequence (P80244 whole entry, looked up): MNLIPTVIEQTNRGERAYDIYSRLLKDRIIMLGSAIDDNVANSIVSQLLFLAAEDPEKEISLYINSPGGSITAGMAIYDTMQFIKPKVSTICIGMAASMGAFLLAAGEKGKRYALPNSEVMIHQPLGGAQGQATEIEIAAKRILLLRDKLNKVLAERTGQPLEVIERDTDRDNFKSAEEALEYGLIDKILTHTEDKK
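Purified B. subtilis ClpP, 10 microg/mL final in Tris/HCl pH8 with KCl, BSA, glycerol and Tween-20, cleaved an Abz/nitrotyrosine-quenched decapeptide. Fluorescence (ex 320, em 430) was read at 0 and 20 min at room temperature. Delta was normalized to 5.8 microM ADEP and DMSO/no-enzyme controls.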
GLP1R ag – qHTS of GLP-1 Receptor Agonists. actives 0.007% (n = 380,000). HEK293 GLP-1R CRE-luciferase, luminescence, 4-6 h; cells express a hypersensitive GLP-1R form. Potency, µM (top dose mostly 45.6 µM), most hits filed as activators
A number is an active result; 0 = inactive; ? = inconclusive; - = no result shown; [ ] = remark or other dose. Compounds with a hit are over-represented: about 5.7% of the library has one in this group of screens. Unless noted, calls come from the whole dose curve; as a rule, active = well fitted curve in the direction sought with a large enough effect; inconclusive = small, poorly fitted or top-dose-only effect, or another doubt; inactive = no such curve, though single readings can be large; an effect the other way counts as inactive or inconclusive.

SMILES | D3 antag | GLP1R cytotox | GLP-1R inv ag | DRD3 agonist | ClpP mod | GLP1R ag
Oc1cccc[c]1[Hg][Cl] | - | - | - | 0 | - | 0
COc1ccc(C(c2nnnn2-c2c(C)cccc2C)N2CCC3(CC2)C(=O)NCN3c2ccccc2)cc1 (stereo unspecified) | -54 | ? | ? | 0 | 0 | 0
CC(=O)Nc1cc(-c2cccc(C(=O)N(C)C)c2)cn2c(-c3cccc(C(F)(F)F)c3)cnc12 | 0 | 0 | ? | 0 | 0 | 0
CN[C@H]1C[C@@H](N)[C@H](O)[C@@H](O[C@@H]2O[C@H](CO)[C@H](O)[C@@H]3OC4(O[C@H]23)O[C@H](C(N)CO)[C@H](O)[C@H](O)[C@H]4O)[C@@H]1O (stereo partly specified) | - | - | - | 0 | - | -
CC1(C)N([O])C(c2ccc(C(=O)O)cc2)=[N+]([O-])C1(C)C | - | - | - | - | 0 | -
O=c1c2ccccc2nc(/C=C/c2cccnc2)n1Cc1ccccc1 | 0 | 0 | 5µM | 0 | - | 0
CC1(C)[C@@H](C=C(Cl)Cl)[C@@H]1C(=O)OCc1c(F)c(F)cc(F)c1F | - | - | - | - | - | 0
COC(=O)C1=C(c2ccccc2OCc2ccccc2)C[C@@H]2CC[C@H]1N2C(=O)NC1CCN(Cc2ccccc2)CC1 | -84.6 | ? | ? | 0 | 0 | 0
Fc1ccc(CNCCc2ccc3c(c2)OCO3)cc1 | 0 | 0 | 0 | 0 | 0 | 0
Cc1cccc(C)c1-n1nnnc1C(c1ccccc1)N1CCC2(CC1)C(=O)NCN2c1ccccc1 (stereo unspecified) | 0 | 0 | ? | 0 | 0 | 0
CCCCn1cnc2cc(NCc3cccc(OC)c3O)ccc21 | ? | 0 | 0 | 0 | 32µM | 0
Cc1cccc(OCC(=O)N2CCN(Cc3ccc4c(c3)OCO4)CC2)c1 | ? | 0 | ? | 0 | - | 0
COc1ccccc1N1CCN(Cc2ccc(SC)cc2)CC1 | -107.0 | 0 | ? | 0 | 0 | 0
CCOC(=O)C1=C(CN2CCN(c3ccc(C)cc3C)CC2)NC(=O)NC1c1ccc(OC)cc1 (stereo unspecified) | - | 0 | ? | 0 | 0 | -
CCOC(C(=O)OCCCN(CC)CC)(c1ccccc1)c1ccccc1 | -55 | 0 | ? | 0 | 0 | 0
CCn1cc(C(=O)NCc2ccc3c(c2)OCO3)c(=O)c2cc(F)c(N3CCN(C(=O)c4ccco4)CC3)cc21 | 0 | ? | 0 | 0 | 25.1µM | 0
COc1ccccc1N1CCN(Cc2ccc(Cl)cc2Cl)CC1 | -84.7 | 0 | ? | 0 | 0 | 0
COc1ccc(CN2CCN(Cc3ccccc3OC)CC2)cc1 | ? | 0 | 0 | 0 | 0 | 0
COC(=O)NC(NC(=S)Nc1ccc([N+](=O)[O-])cc1)C(Cl)(Cl)Cl (stereo unspecified) | 0 | ? | 11µM | 0 | 0 | 0
CCOc1cccc(=NC2CCCCC2)c2c(C)n(C)c(C)c12 | 0 | ? | 10µM | 0 | 0 | 0
COc1ccc(C[C@@H]2c3cc(O)c(OC)cc3CCN2C)cc1O | -116.8 | 0 | 0 | 0 | 0 | 0
[H+].[H+].[Hg+2].[O-]B([O-])[O-].[c-]1ccccc1 | - | - | - | 0 | - | -
COC(=O)C1=C(c2ccc(F)cc2OCc2ccccc2)C[C@@H]2CC[C@H]1N2C(=O)NCc1ccccc1 | 0 | 0 | ? | 0 | 0 | 0
N#Cc1c(/N=C/C2C(=O)NC(=S)NC2=O)sc2c1CCCC2 | 0 | 0 | 0 | 31.6 | - | 0
CC(C(=O)c1cn(C)c2ccccc12)c1ccccc1 (stereo unspecified) | -69.9 | 0 | ? | 0 | 0 | 0
SMILES | D3 antag | GLP1R cytotox | GLP-1R inv ag | DRD3 agonist | ClpP mod | GLP1R ag
O=C(c1ccc(-c2ccccc2)c(F)c1)C1CCCN(CCO)C1 (stereo unspecified) | 0 | 0[7.66 µM] | ? | 0 | - | 0
COc1ccccc1N1CCN(Cc2c[nH]c3ccccc23)CC1 | -80 | 0 | ? | 0 | - | 0
CN1C2CCC1/C(=C/c1ccccn1)C(=O)/C2=C\c1ccccn1 | -69.7 | ? | 0 | 0 | 0 | 0
C[C@]12CC[C@@H]3c4ccc(OC(=O)N(CCCl)CCCl)cc4CC[C@H]3[C@@H]1CC[C@@H]2OP(=O)(O)O | - | - | - | 0 | - | 0
c1ccc(C(c2ccccc2)N2CCN(c3ccc4ccccc4n3)CC2)cc1 | 0 | 0 | ? | 0 | 18µM | 0
CCOc1ccccc1N=C1SCCCN1C | 0 | 0 | 0 | 0 | 0 | 0
CCN(CC)CCOC(=O)C(C)(c1ccccc1)c1ccccc1 | - | - | - | 0 | - | 0
Oc1cc[c]([Hg][Cl])cc1 | - | - | - | 0 | - | 0
CCC1C(c2ccccc2)NC(c2ccccc2)CC1(O)c1ccc(F)cc1 (stereo unspecified) | 0 | ? | 11µM | 0 | 0 | 0
Cc1ccc(O)c(CN2CCN(c3ccccc3)CC2)c1 | -80.0 | 0 | ? | 0 | 0 | 0
COc1cc2c(cc1O)C[C@H]1c3c(cc(O)c(OC)c3-2)CCN1C | 0 | 0 | 0 | 0 | 0 | 0
Cc1ccc(-n2c(/C=C/c3ccc(Br)s3)nc3ccccc3c2=O)cc1C | - | 0 | 11µM | 0 | 0 | -
Cc1ccc2cc3cc(C(=O)N4CCC5(CC4)OCCO5)oc3nc2c1 | 0 | 0 | 0 | 0 | 14µM | 0
O=C(NNc1ccc(C(F)(F)F)cc1[N+](=O)[O-])c1ccc(NS(=O)(=O)c2ccc(F)cc2)cc1 | -73 | ? | ? | 0 | 0 | 0
CC(=O)OCC1=C(C(=O)O)N2C(=O)[C@@H](N)[C@H]2SC1 | - | - | - | 0 | - | -
O=C(NC(c1ccc(F)cc1)c1ccc2ccccc2n1)C1CCN(CCOc2ccc(Cl)cc2)CC1 (stereo unspecified) | -117.9 | ? | 6.31µM | 0 | 0 | 0
Cn1cc(C(=O)c2ccccc2)c2ccccc21 | 0 | 0 | ? | 0 | 0 | 0
COc1cc2c(cc1O)[C@@H]1Cc3ccc(OC)c(O)c3CN1CC2 | -99.6 | ? | 10µM | 0 | 0 | 0
CN1CC(C(=O)c2ccc(F)cc2)C(c2ccc(F)cc2)C1 (stereo unspecified) | -129 | 0 | ? | 0 | 0 | 0
COc1ccc(C(=O)Nc2ccc(-c3cc(C(F)(F)F)nn3-c3ccccc3)cc2)cc1OC | - | 0 | ? | 59 | 0 | -
COc1cccc(C(=O)CCN[C@@H](C)[C@H](O)c2ccccc2)c1 | - | - | - | 0 | - | 0
CC(=O)NN1C(=O)/C(=C/c2ccc(Br)o2)SC1=S | 0 | 0 | 0 | 0 | 0 | 0
CCCCNC(C)(C)[P+](=O)O | - | - | - | 0 | - | 0
